The nature of experiment [1]: NCI Yeast Anticancer Drug Screen. Data for the rad50 strain (AID 155).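 Further: 0% = growth of vehicle-only cultures of the same strain.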 To be noted: S. cerevisiae rad50 strain growth inhibition; at 50.0 µM; active compounds read high. The gist of the method: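 Cells are treated with compound, grown, and their growth is then scored against vehicle-only cultures of the same repair-deficient yeast strain.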
Experiment [2] can be described thus: NCI Yeast Anticancer Drug Screen. Data for the mec2-1 strain (AID 157). To be noted: S. cerevisiae mec2-1 strain, at 50.0 µM, active compounds read high. The gist of the method:
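Strain: mec2-1 (DNA repair/cell cycle alteration). Compound exposure, then growth measured; inhibition expressed relative to vehicle.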

Experiment [3] can be described thus: NCI Yeast Anticancer Drug Screen. Data for the sgs1 mgt1 strain (AID 161).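 Further: 0% = growth of cultures given vehicle only.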 To be noted: S. cerevisiae sgs1 mgt1 strain, at 50.0 µM, active compounds read high. An outline of the steps: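 Read-out: growth inhibition vs vehicle controls. Cells: mutant yeast strain deficient in DNA damage repair.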
The nature of experiment [4]: NCI Yeast Anticancer Drug Screen. Data for the cln2 rad14 strain (AID 165).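 Further: 0% = growth equal to vehicle treated cultures.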 To be noted: S. cerevisiae cln2 rad14 strain, at 50.0 µM, active compounds read high. An outline of the steps: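 Compounds are applied to the cln2 rad14 yeast strain, and growth is then compared with that of vehicle-treated cultures to give inhibition.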
Experiment [5] is described as follows: NCI Yeast Anticancer Drug Screen. Data for the bub3 strain (AID 167). To be noted: S. cerevisiae bub3 mutant strain, at 50.0 µM, active compounds read high. The gist of the method:
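Part of a panel of yeast mutants defective in DNA damage repair or cell cycle regulation. Each strain is grown with compound, and inhibition is calculated relative to solvent-treated cultures.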

Experiment [6] can be described thus: NCI Yeast Anticancer Drug Screen. Data for the mlh1 rad18 strain (AID 175). To be noted: S. cerevisiae mlh1 rad18 strain growth inhibition; at 50.0 µM; active compounds read high. An outline of the steps:
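Read-out is yeast growth inhibition, calculated against vehicle-only controls. The compound was applied to a strain engineered with DNA damage repair alterations.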

This is part of a sample that, as a whole, favours compounds with a hit. Of some 79,000 tested, about 15% had one in any assay. Unmarked numbers belong to inactive results. Active and inactive are the calls of the source. No stated cut-off is given here; in the data, active means growth inhibition above about 70%; inactive means the rest.

For the compound `COC(=O)C(NC(=O)c1ccccc1)C(c1c(O)cc(O)cc1O)P(=O)(OC)OC` (configuration not stated), the growth inhibition in experiment [1] is -4.75%; in experiment [2], 10.3%; in experiment [3], 12.4%; in experiment [4], 3.35%; in experiment [5], 1%; in experiment [6], 18%.
As for `CN(C)CN1CSC(=S)N(CN(C)C)C1`, the growth inhibition in experiment [1] is 20.2%; in experiment [2] it was 37%; in experiment [3], 6%; in experiment [4], -10.7%; in experiment [5], -5%; in experiment [6], 26.4%.
As for `COCOc1ccc(C(=O)C(C)c2ccc(OCOC)cc2OCOC)c(O)c1` (configuration not stated), the growth inhibition in experiment [1] was 39.4%; in experiment [2], 17.2%; in experiment [3], 26.8%; in experiment [4], 23.2%; in experiment [5] it was 40.8%; in experiment [6], 36.8%.
Take `NNC(=S)N/N=C\c1ccnc2ccccc12`: the growth inhibition is 9.05% in experiment [1]; 2.85% in experiment [2]; 36.6% in experiment [3]; 28.7% in experiment [4]; 30.2% in experiment [5]; 23.4% in experiment [6].
As for `COc1ccc2c(C)cc(N/N=C(\C)C=O)nc2c1`, the growth inhibition in experiment [1] was 19.9%; in experiment [2], 19.4%; in experiment [3] it was 18.8%; in experiment [4] it was 11.9%; in experiment [5], 10.8%; in experiment [6], -9.45%.
As for `CCN(CC)Cc1cc(-n2cnc3c(=S)nc[nH]c32)ccc1O`, the growth inhibition is -3.15% in experiment [1]; -12.4% in experiment [2]; -8.8% in experiment [3]; 3.45% in experiment [4]; -5.65% in experiment [5]; -3.2% in experiment [6].
Regarding `C=CCCCCCCCCC(=O)NCCN1CCOCC1`, the growth inhibition is 84.5% (active) in experiment [1]; 93.8% (active) in experiment [2]; 99.2% (active) in experiment [3]; 93.8% (active) in experiment [4]; 91.8% (active) in experiment [5]; 98.2% (active) in experiment [6].
In the case of `C[n+]1ccc2c(Br)cccc2c1`, the growth inhibition in experiment [1] is -1.8%; in experiment [2] it was -14.9%; in experiment [3], -6.45%; in experiment [4] it was -12.7%; in experiment [5], -1%; in experiment [6], 13.5%.
`CCC(C)OC(=S)S.[Ag]` (configuration not stated): the growth inhibition in experiment [1] was 5.25%; in experiment [2], -7.2%; in experiment [3], 0.7%; in experiment [4], -9.4%; in experiment [5] it was -1.85%; in experiment [6], 10.7%.
Turning to `Cc1c2ccccc2nc(CSCC(O)CO)[n+]1[O-]` (configuration not stated), the growth inhibition in experiment [1] was -8.4%; in experiment [2] it was 10.7%; in experiment [3], 12.3%; in experiment [4], -55.6%; in experiment [5], 14.4%; in experiment [6], 6.85%.
Turning to `Cc1cc(CC#N)c(CC#N)cc1C`, the growth inhibition is 4.05% in experiment [1]; -10.1% in experiment [2]; -7% in experiment [3]; 9.2% in experiment [4]; -3.95% in experiment [5]; 3.95% in experiment [6].
Consider `N#C/C(=C(/N)N1CCOCC1)N1CCOCC1`, for which the growth inhibition in experiment [1] is -18.4%; in experiment [2], -8.95%; in experiment [3] it was -9.15%; in experiment [4], -13.6%; in experiment [5] it was 16.1%; in experiment [6], -4.2%.
With `CCCCCCCCCCN=C(N)CSSCC(N)=NCCCCCCCCCC`, the growth inhibition is 96.2% (active) in experiment [1]; 97% (active) in experiment [2]; 97.1% (active) in experiment [3]; 92.8% (active) in experiment [4]; 95% (active) in experiment [5]; 97.4% (active) in experiment [6].
For the compound `c1ccc(CNC2Cc3ccccc3C2)cc1`, the growth inhibition was 19.6% in experiment [1]; -10.7% in experiment [2]; 0.55% in experiment [3]; -36.1% in experiment [4]; -11.7% in experiment [5]; -2.4% in experiment [6].
As for `CCOC(=O)C(=[N+]=[N-])C(=O)c1cc2ccccc2oc1=O`, the growth inhibition was -19.2% in experiment [1]; 6.85% in experiment [2]; 13.6% in experiment [3]; -0.55% in experiment [4]; -13.7% in experiment [5]; 22.2% in experiment [6].
For `CC1=C(C#N)C(C)(C)c2ccccc21`, the growth inhibition is 19.9% in experiment [1]; -10.9% in experiment [2]; 1.9% in experiment [3]; -25.9% in experiment [4]; 10% in experiment [5]; -13.2% in experiment [6].
Turning to `O=C(NC(C(=O)O)c1ccccc1)c1ccc([N+](=O)[O-])cc1` (configuration not stated), the growth inhibition in experiment [1] was 8.2%; in experiment [2], 10.1%; in experiment [3], 13.4%; in experiment [4], -0.6%; in experiment [5] it was 31.6%; in experiment [6], 11.6%.
`COC1=CC(=O)OC(c2ccccc2)(c2ccccc2)C1`: the growth inhibition is -3.6% in experiment [1]; -15.1% in experiment [2]; 8.8% in experiment [3]; 13% in experiment [4]; 13.6% in experiment [5]; -3.65% in experiment [6].
Take `CCOC(=O)C1=C(C)OC(=O)CC1C` (configuration not stated): the growth inhibition in experiment [1] was 33.2%; in experiment [2], -15.8%; in experiment [3], 3.75%; in experiment [4] it was 9.05%; in experiment [5] it was -23.6%; in experiment [6], 14%.
On to `COC(=O)Nc1nc2ccc(C3c4c(n[nH]c4C)CC(C)(O)C3C(C)=O)cc2[nH]1` (configuration not stated), for which the growth inhibition in experiment [1] is 20.4%; in experiment [2], 3.85%; in experiment [3], -7.3%; in experiment [4], -6.5%; in experiment [5], 0.45%; in experiment [6], 10.6%.
Turning to `O=c1[nH]c(SCc2ccco2)nc2ccccc12`, the growth inhibition in experiment [1] is 0.05%; in experiment [2], 12.7%; in experiment [3], 6.3%; in experiment [4], -23.7%; in experiment [5], 1.8%; in experiment [6], -1.75%.
As to `OC1CCCCCCCCCCC1C(O)(C(F)(F)F)C(F)(F)F` (configuration not stated), the growth inhibition in experiment [1] is 99.3% (active); in experiment [2], 99.5% (active); in experiment [3] it was 99.8% (active); in experiment [4] it was 99% (active); in experiment [5], 99.6% (active); in experiment [6], 98.8% (active).
With `Cc1ccc(C)c(NC(=O)/C=N/O)c1`, the growth inhibition in experiment [1] was 1%; in experiment [2], -5.95%; in experiment [3] it was 18.5%; in experiment [4], 12.4%; in experiment [5], 2.3%; in experiment [6], 1%.
For `O=C(Cc1nc2ccccc2[nH]c1=O)c1cccnc1`, the growth inhibition is -0.5% in experiment [1]; 8.25% in experiment [2]; 13.2% in experiment [3]; 1.55% in experiment [4]; -4.75% in experiment [5]; 16.3% in experiment [6].
As for `COC(=O)C(NC(=O)C(C)N1C(=O)CCC(NS(=O)(=O)c2ccc(C)cc2)C1=O)C(C)C` (configuration not stated), the growth inhibition in experiment [1] was 30.1%; in experiment [2], 8%; in experiment [3] it was 9.4%; in experiment [4], 1.05%; in experiment [5], 3.55%; in experiment [6], 15.8%.
For `O=C1c2ccccc2-c2nc(-c3cccs3)cc3c2c1nc1ccccc13`, the growth inhibition in experiment [1] is 41.2%; in experiment [2], 21.4%; in experiment [3], 29.1%; in experiment [4] it was 21.9%; in experiment [5] it was 25%; in experiment [6], 36.2%.
For `COc1cccc(C2CC(c3cc(OC)c(OC)c(OC)c3)CC(c3cccc(OC)c3)N2)c1` (configuration not stated), the growth inhibition was -5.4% in experiment [1]; 1.45% in experiment [2]; 15.2% in experiment [3]; 16.4% in experiment [4]; 19.6% in experiment [5]; 5.7% in experiment [6].
As for `COc1ccc(CNc2nc3ccc(C(F)(F)F)cc3nc2-c2ccccc2)cc1OC`, the growth inhibition in experiment [1] is -33.8%; in experiment [2] it was 3.7%; in experiment [3], 17.6%; in experiment [4], 6.45%; in experiment [5] it was 1.05%; in experiment [6] it was -11.9%.
With `O=[N+]([O-])C1C2CCC(C2)C1c1ccccc1` (configuration not stated), the growth inhibition is 9.55% in experiment [1]; -3.75% in experiment [2]; -0.55% in experiment [3]; -2.05% in experiment [4]; 14.9% in experiment [5]; -0.2% in experiment [6].
For the compound `CCCC(C)C(O)CC` (configuration not stated), the growth inhibition in experiment [1] was -27.1%; in experiment [2], -28.9%; in experiment [3], 7.45%; in experiment [4], 13.3%; in experiment [5], -19.5%; in experiment [6], -10%.
For `CC(C)OC(=O)Nc1cccc(NC(=O)OCCCl)c1`, the growth inhibition in experiment [1] was 7.1%; in experiment [2] it was -3.65%; in experiment [3] it was 9.15%; in experiment [4], -9.85%; in experiment [5] it was -8.8%; in experiment [6], -7.1%.
With `CSCCC(NC(=O)NS(=O)(=O)c1ccc(C)cc1)C(=O)O` (configuration not stated), the growth inhibition in experiment [1] is -4.3%; in experiment [2], -16.1%; in experiment [3], -2.3%; in experiment [4] it was 20.2%; in experiment [5], 6.45%; in experiment [6] it was 9.55%.
For the compound `C[C@H](CCC(=O)O)[C@H]1CC[C@H]2[C@@H]3[C@@H](O)C[C@@H]4C[C@H](O)CC[C@]4(C)[C@H]3C[C@H](O)[C@]12C`, the growth inhibition was -3.3% in experiment [1]; -7.05% in experiment [2]; 11.1% in experiment [3]; -20.6% in experiment [4]; -14.7% in experiment [5]; 7.8% in experiment [6].
As for `O=c1c2ccccc2nc(-c2ccccc2)n1/N=C/c1ccccc1O`, the growth inhibition in experiment [1] is 1.15%; in experiment [2], 38.8%; in experiment [3], 34.6%; in experiment [4], -5.65%; in experiment [5], 32.9%; in experiment [6] it was 27.1%.
Regarding `CCCCOC(=O)C(C)OC(=O)COc1ccc(Cl)cc1C` (configuration not stated), the growth inhibition is 5.05% in experiment [1]; -13.7% in experiment [2]; 15.4% in experiment [3]; -40.7% in experiment [4]; 2.25% in experiment [5]; -1.05% in experiment [6].
Regarding `NC(=O)CNC(=O)[C@@H]1C[C@@H](OCCC(=O)O)CN1C(=O)OCc1ccccc1`, the growth inhibition in experiment [1] is -32.2%; in experiment [2] it was -8.75%; in experiment [3], -24.5%; in experiment [4] it was 4.1%; in experiment [5], 14.5%; in experiment [6], 4.95%.
In the case of `O=C(OCCSC(=S)N1CCCCC1)c1ccccc1`, the growth inhibition is -13.5% in experiment [1]; -8.6% in experiment [2]; 2.4% in experiment [3]; -11.9% in experiment [4]; 16.6% in experiment [5]; -0.4% in experiment [6].
